{
  "source": "paper PMC11062922",
  "about": "(Nature Chemical Biology, 2023)",
  "design_in_all_cases": "species or system human, MV4-11 + K-562 + COLO205 + SK-N-BE2 + OVCAR-8",
  "key": {"CSNK1D": {"tested_on": "CSNK1D", "details": "read-out: apparent Kd, compound concentrations: 100 nM and 1000 nM (sheet 'Samples'), n = 1"}, "CSNK1E": {"tested_on": "CSNK1E", "details": "read-out: apparent Kd, compound concentrations: 100 nM and 1000 nM (sheet 'Samples'), n = 1"}, "FN3KRP": {"tested_on": "FN3KRP", "details": "read-out: apparent Kd; compound concentrations: 100 nM and 1000 nM (sheet 'Samples'), CATDS: 4.0325276132441398E-2; n = 1"}, "FN3K": {"tested_on": "FN3K", "details": "read-out: apparent Kd; compound concentrations: 100 nM and 1000 nM (sheet 'Samples'), CATDS: 3.5729467318233003E-2; n = 1"}, "MAPK14": {"tested_on": "MAPK14", "details": "read-out: apparent Kd; compound concentrations: 100 nM and 1000 nM (sheet 'Samples'), CATDS: 0.154329578320028; n = 1"}, "MAPK1": {"tested_on": "MAPK1", "details": "read-out: apparent Kd; compound concentrations: 100 nM and 1000 nM (sheet 'Samples'), CATDS: 3.8538636035205603E-2; n = 1"}, "MAPK8": {"tested_on": "MAPK8", "details": "read-out: apparent Kd; compound concentrations: 100 nM and 1000 nM (sheet 'Samples'), CATDS: 4.79247089655142E-2; n = 1"}, "MAPK9": {"tested_on": "MAPK9", "details": "read-out: apparent Kd; compound concentrations: 100 nM and 1000 nM (sheet 'Samples'), CATDS: 0.13086781986766799; n = 1"}, "MAPKAPK2": {"tested_on": "MAPKAPK2", "details": "read-out: apparent Kd; compound concentrations: 100 nM and 1000 nM (sheet 'Samples'), CATDS: 0.22131403995385401; n = 1"}, "NUAK2": {"tested_on": "NUAK2", "details": "read-out: apparent Kd; compound concentrations: 100 nM and 1000 nM (sheet 'Samples'), CATDS: 3.7503176439752997E-2; n = 1"}, "PAK6": {"tested_on": "PAK6", "details": "read-out: apparent Kd; compound concentrations: 100 nM and 1000 nM (sheet 'Samples'), CATDS: 3.6851014087153897E-2; n = 1"}, "PDXK": {"tested_on": "PDXK", "details": "read-out: apparent Kd; compound concentrations: 100 nM and 1000 nM (sheet 'Samples'), CATDS: 4.2866477052702801E-2; n = 1"}, "PRKD1": {"tested_on": "PRKD1", "details": "read-out: apparent Kd; compound concentrations: 100 nM and 1000 nM (sheet 'Samples'), CATDS: 5.7643815107824597E-2; n = 1"}, "PRKD2": {"tested_on": "PRKD2", "details": "read-out: apparent Kd; compound concentrations: 100 nM and 1000 nM (sheet 'Samples'), CATDS: 6.6871929523774506E-2; n = 1"}, "PRKD3": {"tested_on": "PRKD3", "details": "read-out: apparent Kd; compound concentrations: 100 nM and 1000 nM (sheet 'Samples'), CATDS: 6.6409082952543802E-2; n = 1"}, "RIPK2": {"tested_on": "RIPK2", "details": "read-out: apparent Kd; compound concentrations: 100 nM and 1000 nM (sheet 'Samples'), CATDS: 4.9490640044255602E-2; n = 1"}, "CSNK1A1": {"tested_on": "CSNK1A1", "details": "read-out: apparent Kd; compound concentrations: 100 nM and 1000 nM (sheet 'Samples'), CATDS: 0.118789019342549; n = 1"}, "FLT3": {"tested_on": "FLT3", "details": "read-out: apparent Kd; compound concentrations: 100 nM and 1000 nM (sheet 'Samples'), CATDS: 0.137141810176551; n = 1"}, "MAP2K1": {"tested_on": "MAP2K1", "details": "read-out: apparent Kd; compound concentrations: 100 nM and 1000 nM (sheet 'Samples'), CATDS: 0.12402883868582899; n = 1"}, "MAP3K12": {"tested_on": "MAP3K12", "details": "read-out: apparent Kd; compound concentrations: 100 nM and 1000 nM (sheet 'Samples'), CATDS: 0.14214405219183901; n = 1"}, "PIK3C2A": {"tested_on": "PIK3C2A", "details": "read-out: apparent Kd; compound concentrations: 100 nM and 1000 nM (sheet 'Samples'), CATDS: 0.1177028048525; n = 1"}, "PLK1": {"tested_on": "PLK1", "details": "read-out: apparent Kd, compound concentrations: 100 nM and 1000 nM (sheet 'Samples'), n = 1"}, "CLK1": {"tested_on": "CLK1", "details": "read-out: apparent Kd, n = 1"}, "CLK4": {"tested_on": "CLK4", "details": "read-out: apparent Kd, n = 1"}, "NEK3": {"tested_on": "NEK3", "details": "read-out: apparent Kd; compound concentrations: 100 nM and 1000 nM (sheet 'Samples'), CATDS: 0.168041576676878; n = 1"}, "PIK3CG": {"tested_on": "PIK3CG", "details": "read-out: apparent Kd; compound concentrations: 100 nM and 1000 nM (sheet 'Samples'), CATDS: 0.474922434423799; n = 1"}, "GSK3A": {"tested_on": "GSK3A", "details": "read-out: apparent Kd; compound concentrations:100 nM and 1000 nM (sheet 'Samples'); n = 1"}, "GSK3B": {"tested_on": "GSK3B", "details": "read-out: apparent Kd; compound concentrations:100 nM and 1000 nM (sheet 'Samples'); n = 1"}, "FER": {"tested_on": "FER", "details": "read-out: apparent Kd; compound concentrations: 100 nM and 1000 nM (sheet 'Samples'), CATDS: 0.191525182518377; n = 1"}, "FES": {"tested_on": "FES", "details": "read-out: apparent Kd; compound concentrations: 100 nM and 1000 nM (sheet 'Samples'), CATDS: 0.141762780842772; n = 1"}, "IGF1R": {"tested_on": "IGF1R", "details": "read-out: apparent Kd; compound concentrations: 100 nM and 1000 nM (sheet 'Samples'), CATDS: 0.28711469302714299; n = 1"}, "INSR": {"tested_on": "INSR", "details": "read-out: apparent Kd; compound concentrations: 100 nM and 1000 nM (sheet 'Samples'), CATDS: 0.56670438264140999; n = 1"}, "PTK2": {"tested_on": "PTK2", "details": "read-out: apparent Kd; compound concentrations: 100 nM and 1000 nM (sheet 'Samples'), CATDS: 8.5472412677607995E-2; n = 1"}, "[1]": {"details": "compound concentrations:100 nM and 1000 nM (sheet 'Samples')"}},
  "note": "Like-named read-outs stand apart in the source and are kept apart here.",
  "data": [
    {"smiles": "CC(CO)Nc1cc(-c2[nH]c3cccnc3c2-c2ccc(F)cc2)ccn1.Cl", "note": "(stereo not shown) [RO3202312-001]", "values": [
      {"measurement": "potency estimated from few doses", "setting": "CSNK1D; CATDS: 9.2931032054770199E-2", "result": 48.2, "unit": "nM"},
      {"measurement": "potency estimated from few doses", "setting": "CSNK1E; CATDS: 6.9907661952316402E-2", "result": 115, "unit": "nM"},
      {"measurement": "potency estimated from few doses", "setting": "FN3KRP", "result": 967, "unit": "nM"},
      {"measurement": "potency estimated from few doses", "setting": "FN3K", "result": 1990, "unit": "nM"},
      {"measurement": "potency estimated from few doses", "setting": "MAPK14", "result": 12.1, "unit": "nM"},
      {"measurement": "potency estimated from few doses", "setting": "MAPK1", "result": 1240, "unit": "nM"},
      {"measurement": "potency estimated from few doses", "setting": "MAPK8", "result": 440, "unit": "nM"},
      {"measurement": "potency estimated from few doses", "setting": "MAPK9", "result": 18.6, "unit": "nM"},
      {"measurement": "potency estimated from few doses", "setting": "MAPKAPK2", "result": 4.81, "unit": "nM"},
      {"measurement": "potency estimated from few doses", "setting": "NUAK2", "result": 1450, "unit": "nM"},
      {"measurement": "potency estimated from few doses", "setting": "PAK6", "result": 1620, "unit": "nM"},
      {"measurement": "potency estimated from few doses", "setting": "PDXK", "result": 716, "unit": "nM"},
      {"measurement": "potency estimated from few doses", "setting": "PRKD1", "result": 219, "unit": "nM"},
      {"measurement": "potency estimated from few doses", "setting": "PRKD2", "result": 132, "unit": "nM"},
      {"measurement": "potency estimated from few doses", "setting": "PRKD3", "result": 135, "unit": "nM"},
      {"measurement": "potency estimated from few doses", "setting": "RIPK2", "result": 386, "unit": "nM"}
    ]},
    {"smiles": "CC(C)(C)n1cnc2c(N)ncnc21", "note": "[SKF-97359]", "values": [
      {"measurement": "potency estimated from few doses", "setting": "CSNK1A1", "result": 1870, "unit": "nM"},
      {"measurement": "potency estimated from few doses", "setting": "CSNK1D; CATDS: 0.12511674231417799", "result": 1680, "unit": "nM"},
      {"measurement": "potency estimated from few doses", "setting": "CSNK1E; CATDS: 0.10783492256042899", "result": 2330, "unit": "nM"},
      {"measurement": "potency estimated from few doses", "setting": "FLT3", "result": 1410, "unit": "nM"},
      {"measurement": "potency estimated from few doses", "setting": "MAP2K1", "result": 1710, "unit": "nM"},
      {"measurement": "potency estimated from few doses", "setting": "MAP3K12", "result": 1320, "unit": "nM"},
      {"measurement": "potency estimated from few doses", "setting": "PIK3C2A", "result": 1910, "unit": "nM"},
      {"measurement": "potency estimated from few doses", "setting": "PLK1; CATDS: 0.134584248305568", "result": 1460, "unit": "nM"}
    ]},
    {"smiles": "CC(C)C(=O)N[C@@H]1CCN(C(=O)Nc2nc3c(s2)-c2nc(-c4ccccc4Cl)ncc2CC3)C1", "note": "[BI00047804]", "values": [
      {"measurement": "potency estimated from few doses", "setting": "CLK1; compound concentrations: 100 nM and 1000 nM (sheet 'Samples'), CATDS: 0.240445755473225", "result": 416, "unit": "nM"},
      {"measurement": "potency estimated from few doses", "setting": "CLK4; compound concentrations: 100 nM and 1000 nM (sheet 'Samples'), CATDS: 0.26423272520910102", "result": 334, "unit": "nM"},
      {"measurement": "potency estimated from few doses", "setting": "NEK3", "result": 1310, "unit": "nM"},
      {"measurement": "potency estimated from few doses", "setting": "PIK3CG", "result": 115, "unit": "nM"}
    ]},
    {"smiles": "COc1ccc(CSc2nnc(-c3ccc4ncsc4c3)o2)cc1C(F)(F)F", "note": "[TPKI-91]", "values": [
      {"measurement": "potency estimated from few doses", "setting": "CLK1; [1]", "result": 549, "unit": "nM"},
      {"measurement": "potency estimated from few doses", "setting": "CLK4; [1]", "result": 599, "unit": "nM"},
      {"measurement": "potency estimated from few doses", "setting": "GSK3A", "result": 131, "unit": "nM"},
      {"measurement": "potency estimated from few doses", "setting": "GSK3B", "result": 72.5, "unit": "nM"}
    ]},
    {"smiles": "COc1cc2c(cc1Nc1nc(Nc3ccsc3C(N)=O)c3cc[nH]c3n1)N(C(=O)CN(C)C)CCC2", "note": "[GSK2110236A]", "values": [
      {"measurement": "potency estimated from few doses", "setting": "CLK1; compound concentrations: 100 nM and 1000 nM (sheet 'Samples'), CATDS: 8.2490921109223694E-2", "result": 1090, "unit": "nM"},
      {"measurement": "potency estimated from few doses", "setting": "CLK4; compound concentrations: 100 nM and 1000 nM (sheet 'Samples'), CATDS: 9.1933960168397902E-2", "result": 641, "unit": "nM"},
      {"measurement": "potency estimated from few doses", "setting": "FER", "result": 44.5, "unit": "nM"},
      {"measurement": "potency estimated from few doses", "setting": "FES", "result": 115, "unit": "nM"},
      {"measurement": "potency estimated from few doses", "setting": "IGF1R", "result": 16.3, "unit": "nM"},
      {"measurement": "potency estimated from few doses", "setting": "INSR", "result": 4.73, "unit": "nM"},
      {"measurement": "potency estimated from few doses", "setting": "PLK1; CATDS: 8.4906950641747497E-2", "result": 940, "unit": "nM"},
      {"measurement": "potency estimated from few doses", "setting": "PTK2", "result": 909, "unit": "nM"}
    ]}
  ]
}
